Results filed as inconclusive are left out. A number with no mark means an inactive call. The call rests on the fitted dose curve.
Test: p53 small molecule agonists, cell-based qHTS assay with rat liver microsomes (AID 1963578)
Conditions: HCT-116 p53RE-bla, beta-lactamase ratio, 16 h; series mostly up to 66 µM; activation: at the top concentration
Excerpt: U.S. Tox21 Program National Center for Advancing Translational Sciences [NCATS] Division of Preclinical Innovation [DPI] U.S. Environmental Protection Agency [EPA] National Institutes of Environmental Health Sciences [NIEHS] National Toxicology Program [NTP] U.S. Food and Drug Administration [FDA] Tox21 Assay Overview: p53, a tumor suppressor protein, is activated following cellular insult, including DNA damage and other cellular stresses. The activation of p53 regulates cell fate by inducing DNA repair, cell cycle arrest, apoptosis, or cellular senescence. The activation of p53, therefore, is a good indicator of DNA damage and other cellular stresses. […] The activation of the reporter gene under culture conditions can be detected by fluorescence intensity. This cell line was used to screen the Tox21 10K compound library in the condition of presence of rat liver microsomes and to identify agonists that activate the p53 signaling pathway after in vitro metabolic activation (Ooka et al., Archive of Toxicology 96:1975-1987, 2022).
Tox21 Assay Protocol Summary: The p53RE-bla cells were dispensed at 4,000cells/3ul/well in 1536-well black-clear bottom plates. After the assay plates were incubated at 37 C, 5% CO2 incubator for 5 hours, 23 nL of compounds dissolved in DMSO, positive controls or DMSO only was transferred to the assay plate. Following compound addition, 3 uL of rat liver microsomes (Molecular Toxicology, Boone, NC) at final concentration of 0.5 mg/mL and 1uL of Beta-Nicotinamide adenine dinucleotide 2-phosphate (NADPH) at final concentration of 0.5 mg/mL were transferred to the assay plate. The plates were incubated at 37 C for 16 hours. 1 uL of LiveBLAzer detection mixture was added to each well and the plates were incubated at room temperature in the dark for 2 h.
On the % scale 0 is the no-effect control and ±100 the full control effect.

In order of rising “activation” value:
1. O=C1CCCc2c(O)cccc21  -7.11% [at 30.3 µM]
2. O=c1[nH]sc2cc(Cl)ccc12  -6.15% [at 30.3 µM]
3. CN1CCN(c2cc3c(cc2F)c(=O)c(C(=O)O)cn3-c2ccc(F)cc2)CC1  -4.48% [at 30.3 µM]
4. Nc1nc2c(ncn2CCC(CO)CO)c(=O)[nH]1  -3.07% [at 30.3 µM]
5. CCN(CC)CCOc1ccc(C(O)(Cc2ccc(Cl)cc2)c2ccc(C)cc2)cc1 (stereo not given)  -1.85% [at 30.3 µM]
6. Cc1nc2ccccn2c(=O)c1CCN1CCC(C(=O)c2ccc(F)cc2)CC1  -1.74% [at 30.3 µM]
7. CCOC(=O)[C@H](CCc1ccccc1)N[C@H]1CS[C@H](c2cccs2)CN(CC(=O)O)C1=O  -1.58% [at 30.3 µM]
8. CC(C)OC(=O)c1cc2c(OCC(O)CNC(C)(C)C)cccc2[nH]1 (stereo not given)  -1.49% [at 30.3 µM]
9. Cc1cc(OI)c(C(C)C)cc1-c1cc(C(C)C)c(OI)cc1C  -0.955% [at 30.3 µM]
10. CCOC(=O)Oc1ccc(CCNC(=O)[C@H](CCSC)NC(C)=O)cc1OC(=O)OCC  -0.77% [at 30.3 µM]
11. CN1CCCN=C1COC(=O)C(O)(c1ccccc1)C1CCCCC1 (stereo not given)  -0.422% [at 30.3 µM]
12. Cc1ccc(=O)n(-c2ccccc2)c1  0.0881% [at 30.3 µM]
13. CCCCCCn1c(=O)c2c(ncn2C)n(C)c1=O  0.18% [at 30.3 µM]
14. CN=C(N)NC(=O)Nc1c(C)cccc1C  0.723% [at 30.3 µM]
15. CC(C)(C)NCC(O)COc1cccc2c1CCC(=O)N2 (stereo not given)  1.35% [at 30.3 µM]
16. CCn1cc(C(=O)O)c(=O)c2cc(F)c(N3CCNCC3)nc21  1.44% [at 30.3 µM]
17. CC(C)c1ccc(C(=O)N=C(N)N)cc1S(C)(=O)=O  1.6% [at 30.3 µM]
18. CCNC(=O)NCCCOc1cccc(CN2CCCCC2)c1  4.84% [at 30.3 µM]
19. O=P(O)(O)C(O)(Cc1cccnc1)P(=O)(O)O  5.02% [at 30.3 µM]
20. CNC(=O)c1ccccc1Sc1ccc2c(/C=C/c3ccccn3)n[nH]c2c1  13.8% [at 30.3 µM]

In order of falling “activation” value:
1. C=CC1CO1 (stereo not given)  6.94%
2. CCCC(=O)OCCC(C)C  3.87%
3. O=C1CCC(C2CCCCC2)CC1  1.86%
4. CCN(CC)c1ccc(N)cc1  1.06%
5. CCCCCCCC/C=C\CCCCCCCC(=O)OC  0.887%
6. Cc1cc(F)ccc1-c1cc(N2CC[C@@H](O)[C@H]2CO)ncc1N(C)C(=O)C(C)(C)c1cc(C(F)(F)F)cc(C(F)(F)F)c1  0.837%
7. [Cl][Pt-2]([Cl])([Cl])[Cl]  0.298%
8. CC(=O)Nc1ccc(C)cc1C  0.16%
9. O=C1CCCCCCCCCCOCCCCO1  0.116%
10. COc1cccc(O)c1  -0.239%
11. CC(C)(O)CCC(C)(C)O  -0.241%
12. CCCCCCCCC(C)=O  -0.514%
13. C[C@H](CCC(=O)NCC(=O)O)[C@H]1CC[C@H]2[C@@H]3[C@H](O)C[C@@H]4C[C@H](O)CC[C@]4(C)[C@H]3C[C@H](O)[C@]12C  -0.795%
14. O=[N+]([O-])c1ccc(F)c(Cl)c1  -0.808%
15. N#CCc1ccccc1[N+](=O)[O-]  -0.817%
16. Cc1c(C)c2c(c(C)c1OC(=O)CCC(=O)O)CC[C@@](C)(CCC[C@H](C)CCC[C@H](C)CCCC(C)C)O2  -1.38%
17. CC(C)=CC(=O)C=C(C)C  -1.48%
18. CCCOC(=O)c1ccc(C(=O)OCCC)nc1  -3.08%
19. CCC(C)COC(=O)CC(C)C (stereo not given)  -5.55%

For O=C(CCN1CCN2CCCC2C1)N1c2ccccc2Sc2ccc(Cl)cc21 (stereo not given), the activation was 1.06% [at 13.6 µM].

Reference: PubChem BioAssay (Tox21)
